# An excerpt weighted towards active compounds, which were near 2.3% of everything screened.
# Nrf2 ARE act – activators of Nrf2 (ARE) signaling. AREc32 ARE-luciferase reporter (MCF7-derived line), luminescence, 24 h. Potency, µM (series often up to 46.1 µM), actives largely listed as activators. hit rate 0.31% among 410,000. AID 624171; note: nearly all actives have a fitted effect of over 65% in size
#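 Each well held 1000 AREc32 cells, which were incubated with compound for 24 hr at 37 deg C after overnight attachment, and ARE reporter activity was quantified by firefly luciferase luminescence.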
# A549 viability – kills or reduces viability of A549 cells in Nrf2 counter-screen. A549 ARE-Fluc cells, CellTiter-Fluor viability, 18-24 h. Potency, µM (highest dose often 46 µM), actives largely listed as inhibitors. hit rate 0.16% among 390,000. AID 504648
#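 Cytotoxicity counterscreen: CellTiter-Fluor fluorescence was measured in A549 ARE_Fluc cells after 18-24 h of compound exposure in a concentration series. The subsequent BugLite luminescent read reports ARE-luciferase activity.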
# Rango dissoc inh – inhibitors of RanGTP-induced Rango-importin beta complex dissociation. O95149+P62826. Biochemical FRET Rango-importin beta, RanGTP-induced dissociation. Potency, µM (series often up to 46.1 µM). hit rate 0.071% among 340,000; calls by dose curve; note: nearly all actives have a fitted effect of over 45% in size
#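 FRET read at 45 min, room temperature: inhibitors block the CFP/YFP signal rise when RanGTP (0.6 uM Ran, 2 mM GTP, 0.2 uM RCC1) frees Rango (0.1 uM) from importin beta (0.25 uM). Pre-read after 5 min compound exposure flags interference.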
# Nrf2 inh – blocks Nrf2 signaling. A549 ARE-Fluc reporter, luciferase luminescence, 18-24 h. Potency, µM (series often up to 46 µM), hits mostly inhibitors. hit rate 2.1% among 360,000. AID 504444; note: nearly all actives have a fitted effect of over 60% in size
#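 In this cell-based qHTS, ARE-driven firefly luciferase in A549 cells reports Nrf2 activity; the luminescent signal after BugLite lysis is the measured value, with a prior CellTiter-Fluor read for cell health.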
# Rango-impB inh – Rango-importin beta binding inhibition | Rango CFP/YFP FRET sensor + importin beta, 45 min | Q14974 | AID 540263 | hit rate 0.031% among 340,000 | Potency, µM (highest dose often 92.2 µM); calls by dose curve; note: nearly all actives have a fitted effect of over 15% in size
# Target sequence (Q14974 whole entry, looked up): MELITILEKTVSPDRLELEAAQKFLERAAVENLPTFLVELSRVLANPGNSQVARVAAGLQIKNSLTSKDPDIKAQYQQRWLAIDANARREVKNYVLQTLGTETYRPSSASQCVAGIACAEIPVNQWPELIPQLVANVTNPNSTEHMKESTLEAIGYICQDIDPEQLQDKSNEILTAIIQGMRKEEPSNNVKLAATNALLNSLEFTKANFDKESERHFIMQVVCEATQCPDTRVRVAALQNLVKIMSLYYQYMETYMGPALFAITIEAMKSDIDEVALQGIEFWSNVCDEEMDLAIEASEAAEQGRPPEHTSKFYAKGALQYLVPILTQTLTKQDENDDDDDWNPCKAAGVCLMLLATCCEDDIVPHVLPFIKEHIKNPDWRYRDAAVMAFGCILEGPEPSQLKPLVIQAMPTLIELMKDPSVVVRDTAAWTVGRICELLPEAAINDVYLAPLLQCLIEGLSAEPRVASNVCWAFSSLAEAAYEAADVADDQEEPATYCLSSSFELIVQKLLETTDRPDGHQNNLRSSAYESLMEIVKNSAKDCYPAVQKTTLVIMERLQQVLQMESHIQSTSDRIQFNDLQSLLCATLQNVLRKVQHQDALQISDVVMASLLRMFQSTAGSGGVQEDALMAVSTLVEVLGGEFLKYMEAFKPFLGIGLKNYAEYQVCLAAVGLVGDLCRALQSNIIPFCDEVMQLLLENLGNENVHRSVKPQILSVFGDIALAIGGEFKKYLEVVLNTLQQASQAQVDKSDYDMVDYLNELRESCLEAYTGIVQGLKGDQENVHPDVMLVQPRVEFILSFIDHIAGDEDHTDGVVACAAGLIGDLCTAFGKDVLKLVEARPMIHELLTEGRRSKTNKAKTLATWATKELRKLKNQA
#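 FRET biosensor Rango (snurportin 1 IBB between N-terminal EYFP and C-terminal Cerulean), 50 nM in PBS/1 mM DTT/0.02% Tween-20/0.1% BSA, preincubated 5 min RT with compound; 0.125 microM importin beta added, 45 min RT, CFP/YFP FRET ratio read.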
# A number is an active result; - = inactive; ? = inconclusive; . = no result given; [ ] = remark or other dose. Unless noted, calls come from the whole dose curve; as a rule, active = well fitted curve in the direction sought with a large enough effect; inconclusive = small, poorly fitted or top-dose-only effect, or another doubt; inactive = no such curve, though single readings can be large; an effect the other way counts as inactive or inconclusive.
SMILES,Nrf2 ARE act,A549 viability,Rango dissoc inh,Nrf2 inh,Rango-impB inh
CCOc1ccc(-n2nc3ccc(NC(=O)c4ccc(-c5cccc(Cl)c5)o4)cc3n2)cc1,-,-,.,14.6µM,.
Cc1cc(C)c(S(=O)(=O)N2CCC(n3c(C(F)(F)F)nc4cccnc43)CC2)c(C)c1,-,-,.,?,.
CC(=O)Oc1cccc(N2C(=O)c3cccc4c([N+](=O)[O-])ccc(c34)C2=O)c1,-,-,1.8µM[inhibitor],?,?
Fc1ccc2c(c1)/C(=N/Nc1ccccn1)CCS2,11.2µM,-,-,-,-
CC1CC1C(=O)Nc1nc(-c2cccs2)c(-c2cccs2)s1 (centres undefined),-,-,-,-,-
CCOc1ccc(-n2nc3ccc(NC(=O)COc4ccccc4)cc3n2)cc1,-,-,.,-,.
O=S(=O)(c1cnc2ccccc2c1)N1CCN(c2nc(-c3cccs3)nc3ccccc23)CC1,.,-,.,-,.
Cc1cccn2c(=O)c(C(=O)NC(C)c3ccccc3)c(O)nc12 (centres undefined),-,?,.,6.51µM,.
Cc1ccc(C)c(Nc2nc3c(S(=O)(=O)c4ccc(C(C)C)cc4)nnn3c3ccsc23)c1,-,?,.,16.4µM,.
Cc1ccc2c(CN3CCN(S(=O)(=O)c4ccccc4C(F)(F)F)CC3)cc(=O)oc2c1C,-,-,-,5.2µM,-
O=C(c1ccc2ccccc2c1)N1CCN(c2ccc(C(F)(F)F)cn2)CC1,-,-,-,-,-
CCC(=O)Nc1ccc(N2CCCCC2)c(C(=O)Nc2ccc(OC)cc2)c1,-,-,-,18µM,-
Cc1cc(C(=O)COC(=O)c2cccc(O)c2)c(C)n1C1CC1,-,-,-,13µM,-
COC(=O)c1cccc(Oc2cccc(Cl)n2)c1,-,-,-,-,-
COc1ccc(C(=O)Nc2ccc(C(=O)c3ccccc3)cc2)cc1,-,-,-,9.2µM,-
Nc1nc(CSC(=S)N2CCN(c3ccccc3)CC2)nc(Nc2ccccc2)n1,-,-,-,16µM,-
C/C(=N\NC(=O)Cc1ccccc1)c1cccs1,-,-,-,-,-
NCc1cn(Cc2ccccc2)nc1-c1ccccc1,.,-,.,?,.
CC(C)Oc1ccccc1/C=N/Nc1ccccc1[N+](=O)[O-],10µM,-,-,-,-
Cc1ccc(Nc2c([N+](=O)[O-])c(=O)oc3ccccc23)cc1,?,?,-,18.4µM,-
O=C(Cc1ccccc1)c1c[nH]c(C(=O)NCCCN2CCOCC2)c1,-,-,-,-,-
O=C(NCc1ccccc1)Nc1cccn(Cc2ccccc2)c1=O,-,-,-,?,-
CC(C)(C)OC(=O)NCCc1nnc(SCc2ccccc2Cl)o1,-,.,-,26µM,-
O=C(CC(Nc1ccc(F)cc1)C(=O)O)c1ccccc1 (centres undefined),20µM,-,-,?,-
CCc1nc(N)c(C#N)c(-c2ccco2)c1C,2.5µM,-,-,-,-
SMILES,Nrf2 ARE act,A549 viability,Rango dissoc inh,Nrf2 inh,Rango-impB inh
C[n+]1c2n(c3ccccc31)N=C(c1ccc(Br)cc1)CS2,?,-,-,?,-
Cc1ccccc1C(=O)Nc1scc(-c2ccc(Br)cc2)c1C(=O)O,-,-,-,8.2µM,-
CCCOC(=O)C(C)n1nnc2sc(-c3ccccc3)cc2c1=O (centres undefined),-,-,.,21µM,.
CCn1cc(C(=O)NC(C)c2ccccc2)c(=O)c2cc(S(=O)(=O)N3CCc4ccccc4C3)ccc21 (centres undefined),-,-,.,-,.
CCOC(=O)N=Nc1c2ccccc2c2nc3no[nH]c3nc12,-,0.92µM,-,0.65µM,-
CCn1c(SCCOc2ccc(OC)cc2)nnc1C(CO)NC(=O)c1ccc(OC)cc1 (centres undefined),-,-,-,-,?
O=C(COC(=O)c1ccc(O)cc1)Nc1ccccc1[N+](=O)[O-],-,-,-,-,-
CSc1nc2nccc(/C=C\c3ccccc3)n2n1,?,-,-,?,?
CC(C)(C)C(=O)Nc1ccc(NC(=O)c2ccco2)nc1,-,-,-,2.06µM,-
CC(=O)c1ccccc1OCc1ccc(S(=O)(=O)Cc2ccccc2)cc1,-,-,-,21µM,-
Cc1cc(O)c(C(C)C)cc1NC(=O)Nc1ccc([N+](=O)[O-])cc1,-,-,-,?,-
Cc1ncc(CO)c(/C=N/NC(=O)c2cc3c(s2)CCCC3)c1O,-,-,?,23µM,?
OC1CCCN(c2c3c(nc4cc(-c5cccc(Cl)c5)nn24)CCC3)C1 (centres undefined),-,-,-,4.6µM,-
O=C(NC1CCCCC1)C(c1cccnc1)N(C(=O)CCl)c1ccc(F)cc1 (centres undefined),?,-,-,18µM,-
Cc1c(N/N=C(\C#N)C(=O)c2ccccc2)c(=O)n(-c2ccccc2)n1C,-,21µM,?,?,-
CC(=O)c1cccc(NS(=O)(=O)c2c(C)noc2C)c1,-,-,-,-,-
N#Cc1ccccc1Cn1c(SCC(=O)NCc2ccccc2)nc2ccccc21,-,-,.,.,.
CCCC(NC(=S)NCC1CCCO1)C12CC3CC(CC(C3)C1)C2 (centres undefined),-,-,-,15µM,-
CC(C)CC(=O)N1CCN(Cc2ccc3ccccc3c2)CC1,-,-,-,?,-
COc1ccc(NC(=O)CSc2nnc(-c3cccs3)n2N)c(OC)c1,-,-,-,-,?
COc1ccc(C(C(=O)NCc2ccc(F)cc2)N(C(=O)c2csnn2)C2CC2)cc1 (centres undefined),-,-,-,-,-
C[C@@H]1CC=C[C@H]2[C@H]1C(=O)N(Cc1ccccc1)[C@H]2c1ccc2ccccc2c1,-,?,-,21µM,-
Cc1ccc(NC(=O)c2nc[nH]c2C(=O)NCCCCCNC(=O)OC(C)(C)C)cc1,-,?,-,?,-
COc1ccc(NCc2n[nH]c(=O)c3ccccc23)cc1,-,-,-,-,-
CC1(C)CC(NNCCC#N)=CC(=[N+]2CCCC2)C1,-,-,-,-,?
SMILES,Nrf2 ARE act,A549 viability,Rango dissoc inh,Nrf2 inh,Rango-impB inh
COc1ccc(C(CC(=O)O)NC(=O)COc2cc(C)ccc2C)cc1OC (centres undefined),-,-,-,-,-
Cc1cc(C)nc(OC(C(=O)O)C(OCCc2ccccc2)(c2ccc(F)cc2)c2ccc(F)cc2)n1 (centres undefined),-,-,-,?,-
Cc1oc2c(C)c3oc(=O)c(CCC(=O)N4CCCCC4)c(C)c3cc2c1C,-,-,.,-,.
Nc1c(Cl)ncnc1NCCc1ccc(O)cc1,-,-,-,5.8µM,-
CCn1ccc2cc(S(=O)(=O)N3CCC(C(=O)NCCOC)CC3)ccc21,-,-,.,.,.
COc1cccc(CN(C)C(=O)C2CC(=O)N(c3ccc4c(c3)OCCO4)C2)c1 (centres undefined),-,-,-,-,-
CC(=O)c1ccc(NC(=O)CCn2nc(C)c(S(=O)(=O)N3CCC(C)CC3)c2C)cc1,-,-,.,.,.

# Compound activity: PubChem, National Center for Advancing Translational Sciences (NCATS)
